Values joined by “and” are separate entries in the source; they are usually repeats but may differ in a detail not shown here. Equal entries are not always repeated. In all, about 5,400 compounds were measured (“IFI”: median about 2, highest 2% from about 22 on). The full list was thinned out, with the highest values kept by preference.
Experiment: NOVARTIS: Inhibition Frequency Index (IFI) - the number of HTS assays where a compound showed > 50% inhibition/induction, expressed as a percentage of the number of assays in which the compound was tested.
Assay type: functional

Row | Compound | IFI
1 | CC(C(=O)NCCCN)N(Cc1ccccc1)S(C)(=O)=O (centres undefined) | 3.92%
2 | CC[n+]1c(/C=C(C)/C=C2\Sc3ccccc3N2CCO)sc2ccccc21 | 7.69%
3 | COc1ccc(NC(=O)CCCCCn2c(SCc3cc(=O)oc4cc(O)ccc34)nc3ccsc3c2=O)cc1 | 0%
4 | O=C(Nc1ccc2oc(-c3cccc4ccccc34)nc2c1)c1ccc([N+](=O)[O-])o1 | 7.14%
5 | COc1ccc(S(=O)(=O)N(C)CCCNc2ccnc3cc(Cl)ccc23)cc1 | 10.2%
6 | Cc1occc1C(=O)NN=C/C(Cl)=C/c1ccccc1 | 7.69%
7 | CC(C)(C)c1ccc(CNC(=O)C(Cc2ccc(O)cc2)c2ccccc2)cc1 (centres undefined) | 0%
8 | CC1=C(CO)C(=O)O[C@@H]([C@@H](C)[C@H]2CC[C@H]3[C@@H]4C[C@H]5O[C@]56[C@@H](O)C=CC(=O)[C@]6(C)C4CC[C@]23C)C1 (some centres undefined) | 32.1%
9 | CC1=C(C=CC(C)C=NNC(=O)c2ccncc2)C(C)(C)CCC1 (centres undefined) | 0%
10 | Cc1ccnc(Nc2nc(-c3ccccn3)cs2)c1 | 24.6%
11 | COc1ccc(/C=C/c2nc(=O)c3ccccc3o2)cc1 | 0%
12 | CC(C)C[C@@H]1NC(=O)[C@@H](CC(C)C)NC(=O)[C@H](C(C)C)NC(=O)[C@H]2CSSC[C@@H](NC1=O)C(=O)N2 | 25.9%
13 | CC[n+]1c(/C=C2\Sc3ccc(OC)cc3N2C)ccc2cc(C)ccc21 | 14.3%
14 | Cn1nc(C(=O)NCc2ccccc2)c2c1CCN(Cc1cccc(O)c1)C2 | 1.22%
15 | C[n+]1c(C=CNc2ccccc2)n(-c2ccccc2)c2ccc(Cl)cc21 | 12.5%
16 | CCCCNC(=O)C(CC)Sc1nnc(-c2ccc(C)cc2)c(-c2ccc(C)cc2)n1 (centres undefined) | 0%
17 | O=C1C(Sc2nnc[nH]2)=CC(=NS(=O)(=O)c2cccs2)c2ccccc21 | 25%
18 | CC[n+]1c(/C=C2\Sc3oc4ccccc4c3N2C)ccc2cc(C)ccc21 | 26.1%
19 | COc1ccccc1CN1CCc2nc(-c3cnccn3)sc2C1 | 9.86%
20 | Cc1c(Cl)cccc1NC(=S)N(CCCN(C)c1ccccc1)Cc1cccn1Cc1ccc(Cl)cc1 | 6.45%
21 | O=C(Nc1c2ccccc2nc2ccccc12)c1cc(Cl)ccc1O | 3.03%
22 | COC(=O)c1sc2nc(CN3CCC(C)CC3)ccc2c1NC(=O)c1ccc(C)s1 | 1.74%
23 | CC[n+]1c(/C=C/C=C2\N(C)c3ccccc3C2(C)C)n(-c2ccccc2)c2ccc(C)cc21 | 21.4%
24 | CCN1/C(=C/C=C/C2=[N+](C)c3ccc(C)cc3C2(C)C)C=Cc2ccccc21 | 28.6%

Row | Compound | IFI
25 | CCCN(CCC)[P+](CCC)(c1ccc([P+](CCC)(N(CCC)CCC)N(CCC)CCC)cc1)N(CCC)CCC | 3.7%
26 | CSc1oc(C(C)(C)C)nc1[P+](c1ccccc1)(c1ccccc1)c1ccccc1 | 23.2%
27 | CS[C@H]1SC[C@H]2C(=O)N(C)[C@@H](C(C)C)C(=O)OC[C@@H](NC(=O)c3cnc4ccccc4n3)C(=O)N[C@@H](C)C(=O)N(C)[C@@H]1C(=O)N(C)[C@@H](C(C)C)C(=O)OC[C@@H](NC(=O)c1cnc3ccccc3n1)C(=O)N[C@@H](C)C(=O)N2C | 34.6%
28 | Nc1ccc(-c2nc3cc(Cc4ccc5[nH]c(-c6ccc(N)cc6)nc5c4)ccc3[nH]2)cc1 | 10.3%
29 | CC[n+]1c(C=C2Sc3ccccc3N2CCO)sc2ccccc21 | 4.69%
30 | GNF-Pf-2945, CHEMBL581676 | 1.82%
31 | CCN1/C(=C/c2ccc3ccccc3[n+]2CC)Sc2cc(NC(C)=O)ccc21 | 8.33%
32 | COc1cccc(-c2ccc(O)c(CN(C)CC(O)c3ccccc3)c2)n1 (centres undefined) | 2.56%
33 | c1ccc(-c2cc(NCCCN3CCOCC3)nc(-c3ccccn3)n2)nc1 | 15.4%
34 | COc1ccc(-c2nc(NC(=O)CS(=O)(=O)c3ccccc3)sc2C)cc1 | 0%
35 | GNF-Pf-1437, CHEMBL576411 | 14.3%
36 | CN(/C=C/C1=[N+](C)c2ccc(Cl)cc2C1(C)C)c1ccccc1 | 0%
37 | CCCCCC[P+](N(CCC)CCC)(N(CCC)CCC)N(CCC)CCC | 29.1%
38 | Brc1ccc(-c2n(Cc3ccccc3)c3ccccc3[n+]2Cc2ccccc2)o1 | 15.4%
39 | c1ccc(CSc2nnc3c(n2)[nH]c2ccccc23)cc1 | 0% and 3.82%
40 | Nc1ccc(-c2nc3cc(Oc4ccc5[nH]c(-c6ccc(N)cc6)nc5c4)ccc3[nH]2)cc1 | 15.4%
41 | CCN1/C(=C/c2[se]c3ccccc3[n+]2CC)C=Cc2cc(OC)ccc21 | 19.6%
42 | CC[n+]1c(/C=C/N(C)c2ccccc2)n(-c2ccccc2)c2ccc(-c3nc4ccccc4s3)cc21 | 29.2%
43 | c1ccc(Nc2nc(-c3ccccn3)cs2)nc1 | 18.1%
44 | CCn1c(/C=C/N(C)c2ccccc2)[n+](CC)c2cc(Cl)ccc21 | 6.25%
45 | CCOc1ccc(-c2noc(-c3ccncc3)n2)cc1OCC | 0%
46 | Cc1ccc(S(=O)(=O)N=C2C=C(Sc3nnc[nH]3)C(=O)c3ccccc32)cc1 | 25%
47 | COc1ccc(-c2nc3cc(Cc4ccc5[nH]c(-c6ccc(OC)cc6)nc5c4)ccc3[nH]2)cc1 | 25.7%
48 | GNF-Pf-448, CHEMBL580641 | 30%

Row | Compound | IFI
49 | COc1cccc2c1C(=O)c1c(O)c3c(c(O)c1C2=O)C[C@](O)(C(C)=O)C[C@@H]3O[C@H]1C[C@@H](N)[C@H](O)[C@H](C)O1 | 19.7%
50 | COc1ccc(NC(=O)C2c3ccccc3C(=O)N(C3CCCC3)C2c2cccs2)cc1Cl (centres undefined) | 6.25%
51 | CC1CN(C(=O)C(Cc2c[nH]c3ccccc23)NC(=O)C(c2ccccc2)c2ccccc2)CCN1C(=O)NCc1ccccc1 (centres undefined) | 0%
52 | CCCc1c(C)nc2ccc(Br)cc2c1O | 3.03%
53 | COc1cccc(C(=O)Oc2ccccc2-c2nc3cc(C)ccn3c2NC(C)(C)CC(C)(C)C)c1 | 3.74%
54 | CCOC(=O)c1ccc2c(c1)[n+](CC)c(/C=C/N(C)c1ccccc1)n2CC | 7.41%
55 | CN(C)c1oc(-c2ccc(Cl)cc2Cl)nc1[P+](c1ccccc1)(c1ccccc1)c1ccccc1 | 20.4%
56 | N#Cc1ccc(NC(=O)c2cc(Cl)ccc2O)cc1 | 24.7%
57 | CCOC(=O)c1c(C)[n+](-c2ccc(C)cc2)c(CC)c2cc(OC)c(OC)cc12 | 2.29%
58 | Clc1ccc(Nc2nc3nonc3nc2Nc2ccc(Cl)c(Cl)c2)cc1Cl | 7.14%
59 | O=C(COc1ccccc1Cl)OCc1cc(=O)n2nc(C3CC3)sc2n1 | 0%
60 | CC(C)CNCc1cc(-c2ccc(F)cc2)ccc1O | 0.98%
61 | CC(C)CC[n+]1ccccc1C=Cc1ccc(N(C)C)cc1 | 15.4%
62 | Nc1ccc(-c2nc3cc(-c4ccc5[nH]c(-c6ccc(N)cc6)nc5c4)ccc3[nH]2)cc1 | 27.3%
63 | Cc1c(-c2ccccc2)c2ccccc2n1CCc1ccc(C)[n+](C)c1 | 1.22%
64 | CCOc1cc(-c2nnc3[nH]c(=O)n(C)c(=O)c3n2)ccc1OC(C)C | 4.44%
65 | CC1(C)C(=O)C2(CCCCC2)C(=O)OC1/C=C/c1ccccc1 (centres undefined) | 1.49%
66 | CC(=O)N(C1=C(N2CCCC2)C(=O)c2ccccc2C1=O)c1ccc(F)cc1 | 8.11%
67 | CC12C(=O)N(c3cccc(C(=O)O)c3)C(=O)C1C1c3ccccc3C2c2ccccc21 (centres undefined) | 0%
68 | CCSC1=CC(=O)c2ccccc2C1=O | 24.3%
69 | CC(=O)N(C)C1=C(N2CCCC2)C(=O)c2ccccc2C1=O | 0%
70 | CC(=O)N(C1=C(N(C)C)C(=O)c2ccccc2C1=O)c1cc(C)cc(C)c1 | 15.4%
71 | COc1cccc2c1C(=O)c1c(O)c3c(c(O)c1C2=O)C[C@@](O)(C(=O)CO)C[C@@H]3O[C@@H]1C[C@H](N)[C@H](O)[C@H](C)O1 | 25.6%
72 | Cc1nc([P+](c2ccccc2)(c2ccccc2)c2ccccc2)c(N2CCCCC2)o1 | 9.09%

Row | Compound | IFI
73 | CC(=O)N(C1=C(N(C)C)C(=O)c2ccccc2C1=O)c1ccc(F)cc1 | 31.1%
74 | Cc1ccc(Nc2nc(-c3ccccn3)cs2)cc1 | 3.62%
75 | CCc1cccc2c(C#N)cn(CC(=O)Nc3ccc(OC)cc3)c12 | 7.69%
76 | CCOC(=O)N1CCN(C(=O)C(=O)NNC(=O)COc2ccc(Cl)cc2Br)CC1 | 0%
77 | CCCCCc1ccc(OCCOCC[n+]2ccccc2)c(CCCCC)c1 | 4.54%
78 | CN(C)c1cc[n+](CC(=O)c2ccc(Cl)cc2)cc1 | 0%
79 | CC(=O)c1ccc2c3c(onc13)-c1ccccc1C2=O | 0%
80 | CCOc1cc(-c2nc3c(=O)n(C)c(=O)nc-3n(C)n2)ccc1OC(C)C | 30.8%
81 | COC(=O)C1=CNC=C(C(=O)OC)C1c1cc(OC)c(OC)c(OC)c1 | 2.38%
82 | CC(=O)NC(CO)C(O)c1ccc([N+](=O)[O-])cc1 (centres undefined) | 0%
83 | OC1(c2ccc(Br)cc2)CCN(C2CCN(Cc3ccccc3)CC2)CC1 | 1.57%
84 | Nc1ccc(-c2nc3cc(Oc4ccc(Oc5ccc6[nH]c(-c7ccc(N)cc7)nc6c5)cc4)ccc3[nH]2)cc1 | 5.8%
85 | CCN1C=C(c2ccc(C)cc2)S/C1=C\c1sc2ccccc2[n+]1C | 14.7%
86 | CC[n+]1c(/C=C/C=C2\N(C)c3ccccc3C2(C)C)n(CCCOC(C)=O)c2ccccc21 | 14.3%
87 | Nc1nc(Nc2cccc(Cl)c2)n[nH]1 | 1.07%
88 | O=C(CN(CCN1CCOCC1)S(=O)(=O)c1ccccn1)N1CCN(C(c2ccccc2)c2ccccc2)CC1 | 0%
89 | CCN1/C(=C/c2ccc3ccccc3[n+]2CC)C=Cc2ccccc21 | 22.7%
90 | CC(=O)N(Cc1ccc(F)cc1)C1=C(NCc2ccccc2)C(=O)c2ccccc2C1=O | 23.1%
91 | CCOC(=O)c1sc2nc(N)c(C#N)c(-c3cccs3)c2c1N | 1.35%
92 | COc1cc2nc(NCC3CCCO3)n3nc(-c4ccccc4)nc3c2cc1OC (centres undefined) | 2.27%
93 | COc1ccc2nc3cc(Cl)ccc3c(NCCN(CCN)CCN)c2c1 | 14.5%
94 | COC(=O)c1sc(-c2ccccc2)cc1NC(=O)c1ccc(S(=O)(=O)N2CCCCCC2)cc1 | 0%

From ChEMBL document CHEMBL1156829
